In PubChem BioAssay (NCATS):
Records with an inconclusive call do not appear. Entries that show only a call come without a potency. Unmarked numbers belong to inactive results. Calls of active or inactive are those of the source. Unless noted, calls follow the shape of the dose curve; as a rule, active = well fitted curve in the direction sought with a large enough effect; inconclusive = small, poorly fitted or top-dose-only effect, or another doubt; inactive = no such curve, though single readings can be large; an effect the other way counts as inactive or inconclusive.

Legend:
[1] = molecular target: Calcium and integrin-binding protein 1 (Homo sapiens) (UniProt Q99828); assay: Primary qHTS for Identification of Calcium Integrin Binding Protein 1 (CIB1) Competitor (AID 1508620);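 also: GST tagged CIB1 binding a fluorescein labelled alphaIIb integrin peptide tracer; top concentration of the series differs between compounds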
Chain of Calcium and integrin-binding protein 1 (Homo sapiens) (Q99828 whole entry, looked up): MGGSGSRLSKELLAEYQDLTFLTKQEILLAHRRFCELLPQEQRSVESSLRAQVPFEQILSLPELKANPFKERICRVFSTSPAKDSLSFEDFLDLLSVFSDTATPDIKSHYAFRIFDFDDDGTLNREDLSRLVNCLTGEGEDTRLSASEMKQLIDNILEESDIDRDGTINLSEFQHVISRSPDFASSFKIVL
Summary of the method: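 CIB1-GST (1 uM final) and compound incubated 15 min at room temperature before adding FITC-alphaIIb peptide tracer (100 nM final). Competition for binding read by fluorescence polarization (ex 480, em 540) after another 15 min at room temperature.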

[2] = Primary qHTS for small molecule stabilizers of the endoplasmic reticulum resident proteome: Secreted ER Calcium Modulated Protein (SERCaMP) assay (AID 1508630)
Summary of the method: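 GLuc-SERCaMP-expressing SH-SY5Y cells, pretreated 16 h with compound, are challenged with thapsigargin to empty ER calcium stores; after 4 h, coelenterazine is added directly to the medium and luminescence is imaged.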

[3] = molecular target: Cytochrome P450 2D6 (Homo sapiens) (UniProt P10635); assay: Cytochrome P450 family 2 subfamily D member 6 (CYP2D6) small molecule antagonists: luciferase biochemical (cell-free) qHTS assay (AID 1645840; active = well fitted curve in the direction sought with a large enough effect in the repeat runs; an effect the other way counts as inactive or inconclusive; also: nearly all actives have a fitted effect of over 55% in size; also: potency is read from the fitted curve at half-maximal effect)
Chain of Cytochrome P450 2D6 (Homo sapiens) (P10635 whole entry, looked up): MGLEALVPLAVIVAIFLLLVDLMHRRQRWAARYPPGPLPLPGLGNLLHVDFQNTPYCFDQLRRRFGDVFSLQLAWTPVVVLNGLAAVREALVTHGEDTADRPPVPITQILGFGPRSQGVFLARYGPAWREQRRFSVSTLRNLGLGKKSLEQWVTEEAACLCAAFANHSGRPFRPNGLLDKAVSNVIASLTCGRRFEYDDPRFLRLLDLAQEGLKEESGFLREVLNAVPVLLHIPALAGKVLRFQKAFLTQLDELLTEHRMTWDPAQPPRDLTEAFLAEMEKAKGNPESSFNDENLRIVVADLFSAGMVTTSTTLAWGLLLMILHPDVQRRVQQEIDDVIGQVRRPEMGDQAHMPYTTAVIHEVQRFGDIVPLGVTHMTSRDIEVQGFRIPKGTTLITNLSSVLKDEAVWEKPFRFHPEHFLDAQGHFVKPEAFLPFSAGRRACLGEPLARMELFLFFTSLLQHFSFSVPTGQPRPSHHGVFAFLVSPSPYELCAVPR
Summary of the method: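 P450-Glo luminescent screen: recombinant CYP2D6 enzyme–proluciferin substrate mix preincubated with compound 10 min at room temperature, then NADPH regeneration added for 1 h at room temperature. Detection reagent added for 20 min; luciferin light read as relative luminescence units.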

[4] = molecular target: Cytochrome P450 2C9 (Homo sapiens) (UniProt P11712); assay: Cytochrome P450 family 2 subfamily C member 9 (CYP2C9) small molecule antagonists: luciferase biochemical (cell-free) qHTS assay (AID 1645842; active = well fitted curve in the direction sought with a large enough effect in the repeat runs; an effect the other way counts as inactive or inconclusive; also: nearly all actives have a fitted effect of over 55% in size; also: potency is read from the fitted curve at half-maximal effect)
Chain of Cytochrome P450 2C9 (Homo sapiens) (P11712 whole entry, looked up): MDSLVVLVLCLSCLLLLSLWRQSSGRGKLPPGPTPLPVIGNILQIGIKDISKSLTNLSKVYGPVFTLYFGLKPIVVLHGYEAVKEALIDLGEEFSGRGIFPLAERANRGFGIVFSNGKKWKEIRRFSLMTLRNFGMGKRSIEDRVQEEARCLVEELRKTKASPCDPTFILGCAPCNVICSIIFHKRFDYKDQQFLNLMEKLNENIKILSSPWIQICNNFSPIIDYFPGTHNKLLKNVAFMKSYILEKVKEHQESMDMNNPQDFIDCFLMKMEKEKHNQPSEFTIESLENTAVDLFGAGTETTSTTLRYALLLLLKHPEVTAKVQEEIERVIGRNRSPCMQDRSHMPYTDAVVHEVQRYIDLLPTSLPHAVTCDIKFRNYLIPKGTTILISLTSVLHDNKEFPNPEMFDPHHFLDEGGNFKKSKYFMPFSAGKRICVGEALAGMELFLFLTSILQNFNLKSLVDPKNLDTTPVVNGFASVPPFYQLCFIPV
Summary of the method: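 Luminescence, after 20 min with luciferin detection reagent, reflected CYP2C9 turnover during a 1 h NADPH-driven reaction at 37C. Enzyme-substrate mix contained 0.4% bovine serum albumin and was preincubated with compound 10 min at room temperature.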

[5] = A High-Content qHTS Against Drug Library for the Identification of Small Molecules that Inhibit DYT1 Early Onset Primary Dystonia-Associated Cell Pathology (AID 1645839; calls by dose curve; also: series mostly up to about 46 µM)
Summary of the method: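 In this high-content image screen, delE TorsinA mislocalization in inducible Flp-In 293 cells is scored as %pathology, with cell count serving as the counterscreen. Compound exposure lasts 48 h under tetracycline induction in reduced-serum medium.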

[6] = molecular target: Papain (Carica papaya) (UniProt P00784); assay: Primary qHTS assay for inhibitors of the protease papain (AID 1645873);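 also: papain turnover of Z-FR-AMC read as the AMC fluorescence gain over 10 min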; also: potency is read from the fitted curve at half-maximal effect
Chain of Papain (Carica papaya) (P00784 whole entry, looked up): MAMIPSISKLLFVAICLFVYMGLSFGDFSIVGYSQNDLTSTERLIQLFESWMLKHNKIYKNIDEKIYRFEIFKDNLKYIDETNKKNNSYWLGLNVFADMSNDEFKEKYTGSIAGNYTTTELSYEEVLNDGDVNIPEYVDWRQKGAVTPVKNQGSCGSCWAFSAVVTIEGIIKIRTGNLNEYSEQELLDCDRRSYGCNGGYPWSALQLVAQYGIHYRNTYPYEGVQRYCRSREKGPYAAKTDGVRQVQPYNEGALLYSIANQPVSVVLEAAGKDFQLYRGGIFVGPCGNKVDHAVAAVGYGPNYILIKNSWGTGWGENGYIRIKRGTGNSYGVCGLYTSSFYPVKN

[7] = molecular target: Cytochrome P450 3A4 (Homo sapiens) (UniProt P08684); assay: Cytochrome P450 family 3 subfamily A member 4 (CYP3A4) small molecule antagonists: luciferase qHTS assay (AID 1645841; active = well fitted curve in the direction sought with a large enough effect in the repeat runs; an effect the other way counts as inactive or inconclusive; also: nearly all actives have a fitted effect of over 45% in size)
Chain of Cytochrome P450 3A4 (Homo sapiens) (P08684 whole entry, looked up): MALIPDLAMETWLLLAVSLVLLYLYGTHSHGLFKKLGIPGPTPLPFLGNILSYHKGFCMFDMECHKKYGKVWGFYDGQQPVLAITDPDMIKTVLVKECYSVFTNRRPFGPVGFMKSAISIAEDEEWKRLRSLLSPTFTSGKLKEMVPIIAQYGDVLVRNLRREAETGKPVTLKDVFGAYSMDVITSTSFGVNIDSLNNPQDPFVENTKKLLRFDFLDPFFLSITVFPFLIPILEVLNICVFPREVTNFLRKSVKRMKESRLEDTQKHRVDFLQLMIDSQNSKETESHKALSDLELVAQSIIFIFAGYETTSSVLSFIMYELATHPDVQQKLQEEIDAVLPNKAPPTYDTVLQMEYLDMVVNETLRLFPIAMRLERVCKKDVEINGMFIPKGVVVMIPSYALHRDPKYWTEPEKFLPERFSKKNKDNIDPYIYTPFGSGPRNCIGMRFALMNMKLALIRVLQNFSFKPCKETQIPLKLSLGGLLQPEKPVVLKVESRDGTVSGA
Summary of the method: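 Luminescent CYP3A4 activity readout: compounds plus enzyme-substrate mix 10 min at room temperature, reaction started with NADPH regenerating system for 1 h, stopped with detection reagent, read after 20 min. Ketoconazole served as control.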

[8] = Counterscreen qHTS for small molecule stabilizers of the endoplasmic reticulum resident proteome: GLuc-NoTag assay (AID 1508627);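 also: SH-SY5Y cells given compound then 100 nM thapsigargin to empty ER calcium; series mostly up to about 76 µM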
Summary of the method: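 Luminescence of Gaussia luciferase secreted into the medium (coelenterazine, 0.07x final, unlysed cells) was the read-out. Human SH-SY5Y neuroblastoma cells constitutively secreting untagged GLuc received compound for 19 h, then 100 nM thapsigargin for 4 h.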

[9] = Confirmatory qHTS for small molecule stabilizers of the endoplasmic reticulum resident proteome: Secreted ER Calcium Modulated Protein (SERCaMP) assay (AID 1508628); also: series mostly up to about 76 µM; nearly all actives have a fitted effect of over 40% in size
Summary of the method: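 SH-SY5Y cells stably expressing GLuc-SERCaMP, treated 16 h with compound (primary 1.53, 7.67, 38.3 uM; confirmation 11 concentrations, up to 76.6 uM), then 100 nM thapsigargin for 4 h. Secreted Gaussia luciferase in medium read by coelenterazine luminescence.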

[10] = Cell Viability qHTS for small molecule stabilizers of the endoplasmic reticulum resident proteome (AID 1508629); settings: cell viability counter-screen, 100 nM thapsigargin for final 4 h;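 also: human SH-SY5Y neuroblastoma cells carrying the GLuc-SERCaMP reporter; compound exposure about 46 h in total before the viability read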

Structure (SMILES): Cc1ccc(NC(=O)c2cccc(C(C)(C)C#N)c2)cc1Nc1ccc2ncn(C)c(=O)c2c1
- outcome [1]: inactive
- Potency [2]: inactive
- Potency [3]: 12 µM (active)
- Potency [4]: 8.49 µM (active)

Structure (SMILES): NNCCc1ccccc1
- outcome [1]: inactive
- Potency [2]: inactive
- Potency [5]: inactive
- Potency [3]: 5.49 µM (active)
- Potency [6]: inactive

Structure (SMILES): CCOc1cc(C(=O)Nc2ccc(Cl)c(-c3nc4ccccc4[nH]3)c2)cc(OCC)c1OCC
- outcome [1]: inactive
- Potency [2]: inactive
- Potency [3]: inactive
- Potency [4]: inactive

Structure (SMILES): CC[C@@H](C)[C@H](NC(=O)[C@H](CC1CCCCC1)NC(=O)c1ccno1)C(=O)N1CCC2(CCc3ccccc32)CC1
- outcome [1]: inactive
- Potency [2]: inactive
- Potency [3]: inactive
- Potency [4]: inactive

Structure (SMILES): OC[C@H](Cc1ccccc1)Nc1nc(Oc2ccc3c(c2)CCC3)nc2c1ncn2Cc1ccc(-c2ccccc2)cc1
- outcome [1]: inactive
- Potency [2]: inactive
- Potency [3]: inactive

Structure (SMILES): COc1ccc(-c2c(-c3ccc(O)cc3O)n[nH]c2C)cc1
- outcome [1]: inactive
- Potency [2]: inactive
- Potency [3]: 4.47 µM (active)
- Potency [4]: 3.55 µM (active)

Structure (SMILES): O=c1[nH]c(-c2ccc(C(F)(F)F)cc2)nc2c1CSCC2
- outcome [1]: inactive
- Potency [2]: inactive
- Potency [3]: inactive
- Potency [4]: 19 µM (active)

Structure (SMILES): Clc1ccc(Nc2nnc(Cc3ccncc3)c3ccccc23)cc1
- outcome [1]: inactive
- Potency [2]: inactive
- Potency [3]: 0.0174 µM (active)
- Potency [4]: 0.049 µM (active)

Structure (SMILES): COc1cc(Oc2ccnc3cc(OC)c(OC)cc23)ccc1NC(=O)NC(C)c1nccs1 (configuration not stated)
- outcome [1]: inactive
- Potency [2]: inactive
- Potency [3]: inactive
- Potency [4]: 0.601 µM (active)

Structure (SMILES): O=c1n(CCCN2CCN(c3cccc(Cl)c3)CC2)nc2ccccn12
- outcome [1]: inactive
- Potency [2]: inactive
- Potency [5]: inactive
- Potency [4]: inactive

Structure (SMILES): Cc1ccc(-n2nc(C(C)(C)C)cc2NC(=O)Nc2ccc(OCCN3CCOCC3)c3ccccc23)cc1
- outcome [1]: inactive
- Potency [2]: inactive
- Potency [3]: 4.9 µM (active)
- Potency [4]: 9.77 µM (active)

Structure (SMILES): CNCc1ccc(-c2[nH]c3cc(F)cc4c3c2CCNC4=O)cc1
- outcome [1]: inactive
- Potency [2]: inactive
- Potency [7]: inactive
- Potency [4]: 6.01 µM (active)

Structure (SMILES): NCCCC(N)(C(=O)O)C(F)F (configuration not stated)
- outcome [1]: inactive
- Potency [2]: inactive
- Potency [5]: inactive
- Potency [6]: inactive

Structure (SMILES): CC(C)OC(=O)C1=CN(C(=O)c2ccc(F)c(F)c2)CC(C)(C)c2c1[nH]c1ccccc21
- outcome [1]: inactive
- Potency [2]: inactive
- Potency [3]: inactive

Structure (SMILES): O=C(Nc1cccnc1)N1CCC(Cc2cccc(Oc3ccc(C(F)(F)F)cn3)c2)CC1
- outcome [1]: inactive
- Potency [2]: inactive
- Potency [3]: 4.25 µM (active)
- Potency [4]: 10.7 µM (active)

Structure (SMILES): Cc1[nH]c(=O)c(C#N)cc1-c1ccncc1
- outcome [1]: inactive
- Potency [2]: inactive
- Potency [5]: inactive
- Potency [3]: inactive
- Potency [4]: 29.9 µM (active)
- Potency [6]: inactive

Structure (SMILES): CCCc1nc2c(C)cc(-c3nc4ccccc4n3C)cc2n1Cc1ccc(-c2ccccc2C(=O)O)cc1
- outcome [1]: inactive
- Potency [2]: inactive
- Potency [4]: 8.71 µM (active)

Structure (SMILES): N#Cc1ccc(C(c2ccc(C#N)cc2)n2cncn2)cc1
- outcome [1]: inactive
- Potency [2]: inactive
- Potency [3]: inactive

Structure (SMILES): S=C(NCc1ccc2c(c1)OCO2)N1CCN(c2ncnc3c2oc2ccccc23)CC1
- outcome [1]: inactive
- Potency [2]: inactive
- Potency [3]: 4.77 µM (active)
- Potency [4]: 2.13 µM (active)

Structure (SMILES): Cc1cn[nH]c1
- outcome [1]: inactive
- Potency [2]: inactive
- Potency [5]: inactive
- Potency [6]: inactive

Structure (SMILES): CCCCNc1cc(C(=O)O)cc(S(N)(=O)=O)c1Oc1ccccc1
- outcome [1]: inactive
- Potency [2]: inactive
- Potency [5]: inactive
- Potency [6]: 20 µM (active)

Structure (SMILES): C1COC(NC(C2CC2)C2CC2)=N1
- outcome [1]: inactive
- Potency [2]: inactive
- Potency [5]: inactive
- Potency [4]: inactive
- Potency [6]: inactive

Structure (SMILES): CCc1cncnc1N1CCN(Cc2nc3ccc(C(F)(F)F)cc3[nH]2)CC1
- outcome [1]: inactive
- Potency [2]: inactive
- Potency [3]: 0.107 µM (active)
- Potency [4]: 0.477 µM (active)
- Potency [6]: inactive

Structure (SMILES): OCCn1cc(-c2cnc3nnn(Cc4ccc5ncccc5c4)c3n2)cn1
- outcome [1]: inactive
- Potency [2]: inactive
- Potency [3]: inactive

Structure (SMILES): Cc1ccc(N(CC2=NCCN2)c2cccc(O)c2)cc1
- Potency [8]: inactive

Structure (SMILES): CCN(CC)CCCC(C)Nc1ccnc2cc(Cl)ccc12 (configuration not stated)
- Potency [8]: inactive
- Potency [9]: inactive
- max response [10]: -9.95%

Structure (SMILES): CCN(CCCO)CCCOc1ccc2c(Nc3cc(CC(=O)Nc4cccc(F)c4)[nH]n3)ncnc2c1
- Potency [7]: inactive

Structure (SMILES): N=c1nc(N2CCCCC2)cc(N)n1O
- Potency [7]: inactive
